FMDV antiviral – High Throughput Screening for Foot and Mouth Disease Virus Antivirals; AID 1159524, 2015; Potency, µM (titrated, usually from 57.9 µM), inactives show top-dose activity change, negative = inhibition, hits mostly inhibitors; FMDV antiviral cell-based qHTS; hit rate 1.2% among 410,000; calls by dose curve; tested in HEK293T cells; note: read-out not given here; potency is the fitted concentration of half-maximal effect; % is set by controls: 0 for no effect and ±100 for the full control effect; nearly all actives have a fitted effect of over 45% in size
MARV entry inh – qHTS for inhibitors of binding or entry into cells for Marburg Virus | Marburg virus pseudotyped entry inhibition, cell reporter | Potency, µM (highest dose often 37.8 µM), for inactives: at the highest dose activity change, negative = inhibition, usual class: inhibitors | hit rate 1.8% among 300,000; calls by dose curve; tested in HEK293 cells; note: potency is the fitted concentration of half-maximal effect; % is set by controls: 0 for no effect and ±100 for the full control effect
SARS PLpro yeast – qHTS of Yeast-based Assay for SARS-CoV PLP. hit rate 0.19% among 330,000. S. cerevisiae expressing SARS-CoV PLpro, growth rescue. AID 485353, 2010. Potency, µM (series often up to 32.9 µM), for inactives: at the top dose activity, positive = growth rescue, usual class: activators; calls by dose curve; note: potency is the fitted concentration of half-maximal effect; 0% is about no effect; nearly all actives have a fitted effect of over 55% in size
HCV inh – qHTS Assay for Inhibitors of Hepatitis C Virus (HCV); Huh7.5.1 HCVcc-Cre infection, luciferase reporter, 44 h; Potency, µM (titrated, usually from 41.8 µM), for the others: at the top dose activity change, negative = inhibition, hits mostly inhibitors; hit rate 3.4% among 340,000; AID 651820, 2012; active = well fitted inhibition curve with a large enough effect; inconclusive = small, poorly fitted or top-dose-only effect, or another doubt; inactive = no such curve, though single readings can be large or run the other way; note: potency is the fitted concentration of half-maximal effect; % is set by controls: 0 for no effect and ±100 for the full control effect
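Infectious HCV cell culture screen: compound-treated cells (1,000/well, pre-plated 4 h) are infected with HCVcc-Cre at roughly 0.5 moi and grown 44 h. Infection is quantified by luciferase signal after 15 min substrate incubation at room temperature.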
LASV entry inh – qHTS for Inhibitors of binding or entry into cells for Lassa Virus; Lassa virus pseudotype entry inhibition, cell reporter; Potency, µM (top dose mostly 37.9 µM), for the others: top-dose activity change, negative = inhibition, actives largely listed as inhibitors; hit rate 1.2% among 300,000; AID 540256, 2011; calls by dose curve; tested in HEK293 cells; note: potency is the fitted concentration of half-maximal effect; % is set by controls: 0 for no effect and ±100 for the full control effect; nearly all actives have a fitted effect of over 50% in size
HCMV inh – qHTS Assay for inhibitors of the human cytomegalovirus (HCMV); HFF cells, HCMV-luciferase reporter, 72 h; hits give low values; activity change, negative = inhibition, % at 57.5 µM; hit rate 4.5% among 410,000; AID 1259415, 2018; in the data active = activity change below about -60%; inconclusive = no clear call, values can overlap the other calls; inactive = above about -39%; note: % is set by controls: 0 for no effect and ±100 for the full control effect
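Screen run at 2 compound doses on HFFs infected with reporter HCMV, MOI 1 PFU/cell. Luciferase activity from cell lysates at 72 h post infection gave inhibition relative to buffer-only and Salinomycin wells.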
Active calls of the source: *; ! = not confirmed by another sample; [ ] = another dose, or the depositor's remark. Compounds with a hit are over-represented: about 8% of the library has one in this group of screens.

What do the screens show for `NC(=O)Cn1c(=O)n(Cc2ccco2)c(=O)c2c3c(sc21)CCCCC3`?
FMDV antiviral: -22.7%; MARV entry inh: -8.2%; SARS PLpro yeast: inconclusive; HCV inh: 6.3%; LASV entry inh: -1.4%; HCMV inh: -21.0

What do the screens show for `COC(=O)c1cccc(NC(=O)NC(=O)c2ccccc2Cl)c1`?
FMDV antiviral: -11.6%; MARV entry inh: inconclusive; SARS PLpro yeast: 0.8%; HCV inh: -9.1%; LASV entry inh: inconclusive; HCMV inh: -21.6

What do the screens show for `CCc1nc2c(c(=O)c3ccccc3n2C)c(=O)n1C1CCCCCC1`?
FMDV antiviral: -8.1%; MARV entry inh: 2.0%; SARS PLpro yeast: -18.9%; HCV inh: inconclusive; LASV entry inh: inconclusive; HCMV inh: -63.1*

How did O=C(C[C@H]1C[C@H](C(=O)N2CCCCC2)[C@@]2(CCc3ccccc3)c3[nH]c4ccc(Cl)cc4c3CCN2C1=O)NCCc1ccccn1 do in these assays?
FMDV antiviral: inconclusive; SARS PLpro yeast: -2.4%; HCV inh: 0.2%

How did COc1ccc(Cn2c(C3CCCCC3)nc3c(c(=O)c4ccccc4n3C)c2=O)cc1 do in these assays?
FMDV antiviral: inconclusive; SARS PLpro yeast: 0.9%; HCV inh: inconclusive

How did COc1ccccc1N1CCN(C(=O)c2noc(C)c2[N+](=O)[O-])CC1 do in these assays?
FMDV antiviral: -11.5%; SARS PLpro yeast: -2.4%; HCV inh: 24.1%; HCMV inh: 0.0

What do the screens show for `CC(=O)Nc1nonc1-c1nc2ccccc2n1CC1CC1`?
FMDV antiviral: -20.0%; MARV entry inh: inconclusive; SARS PLpro yeast: 2.4%; HCV inh: inconclusive; LASV entry inh: -32.3%; HCMV inh: -67.1*

What do the screens show for `COc1cccc(NC(=O)Cn2c(=O)n(CC(=O)NCCc3ccccc3)c(=O)c3sccc32)c1`?
FMDV antiviral: -20.5%; MARV entry inh: 3.2%[46.1 µM]; LASV entry inh: 4.1%[46.1 µM]; HCMV inh: inconclusive

What do the screens show for `Cc1ccc(NC(=O)c2cnn3c(C(F)F)cc(-c4ccccc4)nc23)c(C)c1`?
FMDV antiviral: -17.4%; MARV entry inh: -1.8%[46.1 µM]; LASV entry inh: -0.6%[46.1 µM]; HCMV inh: -33.5

What do the screens show for `Cc1cc(=O)n(CC(=O)Nc2ccc([N+](=O)[O-])cc2)c(-n2nc(C)cc2C)n1`?
FMDV antiviral: -14.3%; LASV entry inh: 15.1%[46.1 µM]; HCMV inh: 0.0

What do the screens show for `Cc1cc(Cl)ccc1NC(=O)CN1C(=O)C(=O)c2ccccc21`?
FMDV antiviral: 6.2%; MARV entry inh: -20.6%[46.1 µM]; LASV entry inh: -9.9%[46.1 µM]; HCMV inh: 18.3

How did COc1ccc(N2CC(NC(=O)C(c3ccccc3)c3ccccc3)CC2=O)cc1OC (stereo not given) do in these assays?
FMDV antiviral: -19.6%; LASV entry inh: -18.9%[46.1 µM]; HCMV inh: 18.8

How did O=C(c1ccccc1)[C@@H]1[C@@H]2C(=O)N(c3ccc(F)cc3)C(=O)[C@@H]2C2CCCN21 (stereo not given in full) do in these assays?
FMDV antiviral: -16.3%; SARS PLpro yeast: -2.6%; HCV inh: 12.6%; HCMV inh: -66.9*

How did Cc1cc(C)c(S(=O)(=O)NCC(c2ccco2)N2CCOCC2)c(C)c1 (stereo not given) do in these assays?
FMDV antiviral: 5.3%; LASV entry inh: -16.8%[46.1 µM]; HCMV inh: -2.9

Results for CC(=O)c1cccc(NC(=O)c2ccc(CN3CCc4ccccc4C3)cc2)c1 ?
FMDV antiviral: inconclusive; SARS PLpro yeast: 27.3%; HCV inh: 11.2µM*; HCMV inh: -5.2

How did Cc1ccc(-c2cc3ncc4c(n3n2)-c2cc(Cl)ccc2OC4)cc1 do in these assays?
FMDV antiviral: 0.5%; MARV entry inh: -1.1%[46.1 µM]; LASV entry inh: 22.3%[46.1 µM]; HCMV inh: 21.0

What do the screens show for `CC(=O)c1ccc(Nc2cc(C)nc3ccccc23)cc1`?
FMDV antiviral: 8.2%; MARV entry inh: 2.82µM*; SARS PLpro yeast: -4.5%; HCV inh: inconclusive; LASV entry inh: inconclusive; HCMV inh: inconclusive

Results for Cc1[nH]c2ccccc2c1/C=C/c1cc[n+](C)cc1 ?
FMDV antiviral: -20.2%; MARV entry inh: -7.7%; SARS PLpro yeast: -6.8%; HCV inh: inconclusive; LASV entry inh: inconclusive; HCMV inh: -68.9*

How did CCC(CC)c1nn2c(=O)cc(COc3ccc(NC(=O)c4ccccc4C)cc3)nc2s1 do in these assays?
FMDV antiviral: -1.6%; MARV entry inh: inconclusive; LASV entry inh: inconclusive; HCMV inh: inconclusive

What do the screens show for `O=C(c1ccccc1Nc1ccc(SC(F)F)cc1)N1CCCCCC1`?
FMDV antiviral: -22.1%; MARV entry inh: -5.1%; SARS PLpro yeast: -25.2%; HCV inh: inconclusive; LASV entry inh: inconclusive; HCMV inh: -101.2*

How did Cc1[nH]c2ccccc2c1/C=C/c1nc2ccccc2c(=O)n1-c1cccc([N+](=O)[O-])c1 do in these assays?
FMDV antiviral: -14.8%; MARV entry inh: inconclusive; SARS PLpro yeast: 8.3%; HCV inh: 7.8%; LASV entry inh: inconclusive; HCMV inh: -85.9*

Results for CN(Cc1ccco1)c1ccnc(-c2cccc(C#N)c2)n1 ?
FMDV antiviral: 24.1%

How did CCCC/C(O)=C1\C(=O)CCCC1=NCCc1c(C)[nH]c2ccc(OC)cc12 do in these assays?
FMDV antiviral: -4.2%; MARV entry inh: 8.91µM*; SARS PLpro yeast: -0.9%; HCV inh: -22.0%; LASV entry inh: inconclusive; HCMV inh: -20.9

What do the screens show for `Cc1nn(Cc2ccc(Cl)cc2Cl)c(Cl)c1C(=O)NC1CCCc2ccccc21` (stereo not given)?
FMDV antiviral: 20µM*; MARV entry inh: 6.0%; SARS PLpro yeast: 2.8%; HCV inh: 0.3%; LASV entry inh: 5.2%; HCMV inh: 26.3

What do the screens show for `Cc1ccc(NC(=O)CN(C)C(=O)Cn2ncc(Cl)c(Cl)c2=O)cc1`?
FMDV antiviral: 0.0%; MARV entry inh: 5.01µM*; SARS PLpro yeast: -18.8%; HCV inh: 3.16µM*; LASV entry inh: 15.8µM*; HCMV inh: -99.9*

Results for COc1ccc(CNC(=O)c2ccc(NC(=O)N3CCCCc4ccccc43)cc2)c(OC)c1 ?
FMDV antiviral: 1.3%; LASV entry inh: inconclusive; HCMV inh: 3.0

What do the screens show for `COC(=O)c1ccccc1NC(=S)NC(=O)c1ccc2c(c1)OCO2`?
FMDV antiviral: 6.3%; MARV entry inh: 4.0%; SARS PLpro yeast: -1.3%; HCV inh: -18.0%; LASV entry inh: 19.1%; HCMV inh: 76.0

Results for CCOc1cc(CNC2CCCC2)cc(Cl)c1OCc1ccc(F)cc1 ?
MARV entry inh: 5.8µM*; SARS PLpro yeast: -10.0%; HCV inh: 3.98µM*; LASV entry inh: inconclusive; HCMV inh: -16.1

Results for Cc1sc2ncnc(NCCN3CCOCC3)c2c1C ?
FMDV antiviral: inconclusive; MARV entry inh: inconclusive; SARS PLpro yeast: 4.0%; HCV inh: 11.2µM*; LASV entry inh: -28.8%; HCMV inh: -76.3*

What do the screens show for `CN1CCN(S(=O)(=O)c2cccc(C(=O)Nc3sc4c(c3-c3nc5ccccc5[nH]3)CCCC4)c2)CC1`?
FMDV antiviral: 24.6%; MARV entry inh: 16.4µM*; SARS PLpro yeast: -23.3%; HCV inh: 3.55µM*; LASV entry inh: 1.5%; HCMV inh: 65.5

Results for Cc1ccc(S(=O)(=O)N2CCOCC2)cc1NC(=O)CN1CCN(c2ccc(O)cc2)CC1 ?
FMDV antiviral: inconclusive; MARV entry inh: -24.4%; SARS PLpro yeast: 8.0%; HCV inh: 19.2%; LASV entry inh: -4.5%; HCMV inh: -60.7*

Screening results (PubChem BioAssay)
